Laboratory results reported in PubChem BioAssay (Tox21).
Inconclusive results are not listed. A call without a number means that no potency is given here. The source made the active and inactive calls. Unless noted, calls follow the shape of the dose curve; as a rule, active = well fitted curve in the direction sought with a large enough effect in the repeat runs; inconclusive = weak or mixed curves; inactive = no such curve, though single readings can be large; an effect the other way counts as inactive or inconclusive.

Columns and labels:
[1] = qHTS assay to identify small molecule agonists of the vitamin D receptor (VDR) signaling pathway - cell viability counter screen (AID 743224); also: nearly all actives have a fitted effect of over 50% in size; also: potency is read from the fitted curve at half-maximal effect
Procedure, shortened: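 VDR-bla cells were preincubated 4 h at 37C/5% CO2, then exposed to compounds for 16 h. After the 2 h room-temperature bla FRET read, CellTiter-Glo was added to the same wells and luminescence read after 30 min.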

[2] = qHTS assay to identify small molecule antagonists of the vitamin D receptor (VDR) signaling pathway - cell viability counter screen (AID 743225); also: nearly all actives have a fitted effect of over 50% in size; also: potency is read from the fitted curve at half-maximal effect
Procedure, shortened: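 Same-well multiplex: following 16 h treatment of HEK 293T cells carrying a UAS-driven beta-lactamase reporter with compound and agonist (3 nM final), and a 2 h FRET substrate step, CellTiter-Glo was added and luminescence read after 30 min.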

[3] = qHTS assay to identify small molecule agonists of the NFkB signaling pathway - cell viability counter screen (AID 1159515; calls by dose curve; also: nearly all actives have a fitted effect of over 55% in size; also: potency is read from the fitted curve at half-maximal effect)
Procedure, shortened: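 NFkB-bla ME-180 cells, 2,000/well, were plated overnight at 37 C, 5% CO2, then exposed to compounds in DMSO for 5 hr. After the bla FRET read, CellTiter-Glo was added to the same wells; luminescence was read after 30 min at room temperature.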

[4] = qHTS assay to identify small molecule agonists of the endoplasmic reticulum stress response signaling pathway - cell viability counter screen (AID 1159517; calls by dose curve; also: nearly all actives have a fitted effect of over 50% in size; also: potency is read from the fitted curve at half-maximal effect)
Procedure, shortened: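 Cells, HeLa ESRE-bla; density, 1,500/well; dosing, 5 hr at 37 C, 5% CO2; readout, CellTiter-Glo luminescence after 30 min RT.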

[5] = qHTS assay to identify small molecule antagonists of the retinoid-related orphan receptor gamma (ROR-gamma) signaling pathway - cell viability counter screen (AID 1159520); also: nearly all actives have a fitted effect of over 50% in size; also: potency is read from the fitted curve at half-maximal effect
Procedure, shortened: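 Cytotoxicity was read from cellular ATP (CellTiter-Glo luminescence) after 16 hr at 37 C with 1 uM doxycycline induction. The inducer was added 2 hr after compound transfer to Tet-on ROR gamma CHO cells.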

[6] = molecular target: Nuclear receptor ROR-gamma (Homo sapiens) (UniProt P51449); assay: qHTS assay to identify small molecule antagonists of the retinoid-related orphan receptor gamma (ROR-gamma) signaling pathway (AID 1159521; also: nearly all actives have a fitted effect of over 50% in size; also: potency is read from the fitted curve at half-maximal effect)
Procedure, shortened: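 Inducible-expression reporter assay: doxycycline (1 uM final) switched on RORγ in CHO cells bearing a ROR response element-luciferase construct, with test compounds present from 2 h beforehand. Decreased luminescence after 16 h defined antagonist activity.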

[7] = qHTS assay to identify small molecule agonists of the AP-1 signaling pathway - cell viability counter screen (AID 1159525; calls by dose curve; also: nearly all actives have a fitted effect of over 55% in size; also: potency is read from the fitted curve at half-maximal effect)
Procedure, shortened: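 Luminescent ATP readout (Cell Titer Glo, 30 min RT), normalised to DMSO and tetra n-octyl ammonium bromide controls. Cells were ME-180 AP-1-bla in 0.5% dialyzed FBS Opti-MEM, with a 5 h, 37 °C compound exposure.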

[8] = qHTS assay to identify small molecule agonists of the RXR signaling pathway - cell viability counter screen (AID 1159529); also: nearly all actives have a fitted effect of over 50% in size; also: potency is read from the fitted curve at half-maximal effect
Procedure, shortened: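 Counter screen: CellTiter-Glo luminescence. Cells: RXR-alpha-UAS-bla HEK 293T. Medium: 2% charcoal-stripped FBS. Treatment: 16 h, 37 C. Reagent incubation: 30 min, RT.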

[9] = qHTS assay to identify small molecule antagonists of the retinoid acid receptor (RAR) signaling pathway - cell viability counter screen (AID 1159551); also: nearly all actives have a fitted effect of over 35% in size; also: potency is read from the fitted curve at half-maximal effect
Procedure, shortened: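 C3RL4 cells were seeded overnight at 37 C, then treated with compounds plus 1 uM (final) retinol for 6 h at 37 C. Viability was read as ATP by CellTiter-Glo luminescence after 30 min at room temperature.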

[10] = qHTS assay to identify small molecule antagonists of the retinoic acid receptor (RAR) signaling pathway (AID 1159552; also: nearly all actives have a fitted effect of over 50% in size; also: potency is read from the fitted curve at half-maximal effect)
Procedure, shortened: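 Antagonism of retinol-induced RARE reporter activity was measured in C3RL4 cells. Exposure to compounds and 1 uM final retinol lasted 6 hr at 37 C, with luminescence as endpoint.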

[11] = qHTS assay to identify small molecule agonists of the retinoic acid receptor (RAR) signaling pathway (AID 1159553)
Procedure, shortened: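 C3RL4 cells carrying a RARE luciferase reporter were plated overnight at 37 C, then exposed to compounds in DMSO for 6 hr at 37 C and 5% CO2. Luminescence was read 30 min after luciferase reagent addition at room temperature.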

[12] = qHTS assay to identify small molecule agonists of the AP-1 signaling pathway (AID 1159526; calls by dose curve)
[13] = qHTS assay to identify small molecule antagonists of the estrogen related receptor (ERR) signaling pathway (AID 1224819)
Procedure, shortened: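 ERR reporter cells were plated at 2,000 cells/well and left 6 h at 37 C/5% CO2 before pin-tool transfer of compounds in DMSO. After 18 h at 37 C, One-Glo was added and luminescence was read 30 min later at room temperature.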

[14] = qHTS assay to identify small molecule agonists of the estrogen related receptor (ERR) signaling pathway (AID 1224820)
Procedure, shortened: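 ERR reporter cells (NTP line) plated 2,000/well, incubated 6 h at 37 C/5% CO2, then pinned with compounds in DMSO and held 18 h at 37 C. One-Glo added; luminescence read after 30 min at room temperature.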

[15] = qHTS assay to identify small molecule agonists of the estrogen related receptor signaling pathway with the pleiotropic PPARgamma coactivator (PGC) (AID 1224823)
Procedure, shortened: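 PGC/ERR reporter cells were seeded, rested 6 h at 37 C/5% CO2, then exposed to compounds in DMSO by pin transfer for 18 h at 37 C. Luciferase activity was read as luminescence after One-Glo reagent and 30 min at room temperature.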

[16] = qHTS assay to identify small molecule antagonists of the estrogen related receptor (ERR) signaling pathway - cell viability counter screen (AID 1224818);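 also: potency is read from the fitted curve at half-maximal effect; viability measured after 17.5 h of compound exposure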
Procedure, shortened: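 ERR reporter cells plated 6 h at 37 C/5% CO2, then compounds in DMSO pin-transferred and incubated 17.5 h at 37 C. Viability read as CellTiter-Fluor fluorescence after 30 min at 37 C.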

[17] = qHTS assay to identify small molecule antagonists of the estrogen related receptor signaling pathway with the pleiotropic PPARgamma coactivator (PGC) cell viability counter screen (AID 1224822; also: potency is read from the fitted curve at half-maximal effect)
Procedure, shortened: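 PGC/ERR cells were seeded at 2,000 cells/well, rested 6 h at 37 C/5% CO2, then given compounds in DMSO by pin tool and incubated 17.5 h at 37 C. Viability came from CellTiter-Fluor fluorescence after 30 min.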

[18] = molecular target: Retinoic acid receptor RXR-alpha (Homo sapiens) (UniProt P19793); assay: qHTS assay to identify small molecule agonists of the RXR signaling pathway (AID 1159527; calls by dose curve; also: nearly all actives have a fitted effect of over 35% in size; also: potency is read from the fitted curve at half-maximal effect)
Procedure, shortened: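 Compounds in DMSO were added to RXR-alpha-UAS-bla HEK 293T cells kept in 2% charcoal-stripped serum, and incubated 16 hr at 37 C with 5% CO2. Reporter signal came from a 2 hr B/G FRET substrate step.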

Retinoic acid receptor RXR-alpha (Homo sapiens), sequence (P19793 whole entry, looked up): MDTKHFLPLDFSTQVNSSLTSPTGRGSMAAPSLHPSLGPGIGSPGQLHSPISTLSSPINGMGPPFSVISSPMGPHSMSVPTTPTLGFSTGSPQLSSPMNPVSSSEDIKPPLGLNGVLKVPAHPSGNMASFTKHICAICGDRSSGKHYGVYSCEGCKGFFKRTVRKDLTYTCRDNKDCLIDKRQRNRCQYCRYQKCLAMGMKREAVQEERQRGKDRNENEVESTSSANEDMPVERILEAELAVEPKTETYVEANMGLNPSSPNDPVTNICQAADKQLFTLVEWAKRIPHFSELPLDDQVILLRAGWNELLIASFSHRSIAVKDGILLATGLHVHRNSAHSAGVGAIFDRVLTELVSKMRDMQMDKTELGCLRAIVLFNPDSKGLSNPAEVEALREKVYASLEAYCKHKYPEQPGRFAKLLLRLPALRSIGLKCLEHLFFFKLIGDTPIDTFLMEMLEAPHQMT

Structure (SMILES) | Potency [1] | Potency [2] | Potency [3] | Potency [4] | Potency [5] | Potency [6] | Potency [7] | Potency [8] | Potency [9] | Potency [10] | Potency [11] | Potency [12] | Potency [13] | outcome [14] | outcome [15] | Potency [16] | Potency [17] | Potency [18]
CCN(C(=O)c1cc(C)cc(OC[C@H](C)Nc2ccncc2)c1)C(C)C | inactive | inactive | inactive | inactive | inactive | inactive | inactive | inactive | inactive | inactive | inactive |  |  |  |  |  |  | 
Cc1cccc(CN2CCN(C(c3ccccc3)c3ccc(Cl)cc3)CC2)c1 (stereo unspecified) |  |  | inactive | inactive | inactive | inactive | inactive |  | inactive |  |  | inactive |  |  |  |  |  | 
OCCN(CCO)c1nc(N2CCCCC2)c2nc(N(CCO)CCO)nc(N3CCCCC3)c2n1 |  |  | inactive | inactive | inactive | inactive | inactive | inactive | inactive | inactive | inactive |  | 11.9 µM (active) | inactive | inactive |  |  | 
CC(C)(C)c1ccc(C(=O)CCCN2CCC(OC(c3ccccc3)c3ccccc3)CC2)cc1 |  |  | 23.9 µM (active) | 23.9 µM (active) | 21.1 µM (active) | 11.9 µM (active) | 15.1 µM (active) | 15.1 µM (active) |  | 26.6 µM (active) |  |  |  |  |  |  |  | 
CCCCCCCC[P+](CCCCCCCC)(CCCCCCCC)CCCCCCCC | 3.45 µM (active) | 13.7 µM (active) | 5.46 µM (active) | 13.7 µM (active) | 6.82 µM (active) | 1.71 µM (active) | 12.2 µM (active) | 3.87 µM (active) | 54.2 µM (active) |  |  |  |  |  |  |  |  | 
CCCCCCCCn1sc(Cl)c(Cl)c1=O | 2.75 µM (active) | 6.92 µM (active) | 9.77 µM (active) | 3.47 µM (active) | 2.73 µM (active) | 4.86 µM (active) | 19.5 µM (active) |  | 13.7 µM (active) | 27.3 µM (active) |  |  |  |  |  |  |  | 
CCCCCCCCCCCCCC[P+](CCCC)(CCCC)CCCC (tested in a mixture with another compound) | inactive | inactive | 22 µM (active) | 22 µM (active) | 15.4 µM (active) | 4.89 µM (active) | 12.4 µM (active) |  | 27.5 µM (active) |  |  |  |  |  |  |  |  | 
O=C(OCC1CO1)C1CCCCC1C(=O)OCC1CO1 (stereo unspecified) | inactive | inactive | inactive | inactive | inactive | inactive |  | inactive |  |  |  | inactive |  |  |  |  |  | 
N=C1N=C(N)c2cc3ccccc3cc21 | 49 µM (active) |  | 49 µM (active) | 8.71 µM (active) | 30.6 µM (active) | 30.6 µM (active) | 49 µM (active) | 49 µM (active) |  | 43.3 µM (active) |  |  |  | inactive | inactive | 25.3 µM (active) | 20.9 µM (active) | 
CC(C)(C)c1ccc(C(=O)O)cc1 | inactive | inactive | inactive | inactive | inactive |  | inactive | inactive | inactive |  | inactive | inactive |  |  |  |  |  | inactive
Cc1[nH]nc2c1N=C(c1ccccc1Cl)c1cc([N+](=O)[O-])ccc1N2 | 5.49 µM (active) | 21.9 µM (active) | inactive | 43.6 µM (active) | 54.5 µM (active) | 21.7 µM (active) | 30.9 µM (active) | 34.7 µM (active) | 43.3 µM (active) |  |  |  |  |  |  |  |  | 
Cc1cc(O)c(C(C)(C)C)cc1Sc1cc(C(C)(C)C)c(O)cc1C | 4.36 µM (active) | 7.75 µM (active) | 17.3 µM (active) | 21.8 µM (active) | 8.62 µM (active) | 2.73 µM (active) | 12.3 µM (active) | 12.3 µM (active) | 61 µM (active) |  |  |  |  |  |  |  |  | 
O=S1(=O)CC(Cl)(Cl)C(Cl)(Cl)C1 | 2.19 µM (active) | 4.36 µM (active) | 5.49 µM (active) | 4.9 µM (active) | 6.11 µM (active) | 2.17 µM (active) | 4.9 µM (active) | 4.36 µM (active) | 15.4 µM (active) |  |  |  |  |  |  |  |  | 
CC(=O)SC[C@@H](Cc1ccccc1)C(=O)NCC(=O)OCc1ccccc1 | inactive |  | inactive | inactive | inactive |  | inactive | inactive | inactive |  |  | inactive |  |  |  |  |  | inactive
Cc1nc(-c2ccc3c(c2)CCN(CCC2CCC(NC(=O)/C=C/c4ccc(F)cc4)CC2)CC3)no1 (stereo unspecified) |  | inactive | inactive | inactive | 15.4 µM (active) | 1.94 µM (active) | inactive | inactive | inactive |  |  |  |  |  |  |  |  | 
CCCC(C)c1ccccc1O (stereo unspecified) | inactive | inactive | inactive | inactive | inactive | inactive |  |  | inactive | inactive | inactive |  |  |  |  |  |  | inactive
Nc1c(Cl)cc(Cl)cc1Cl | inactive | inactive | inactive | inactive | inactive |  | inactive | inactive | inactive | inactive | inactive | inactive |  |  |  |  |  | 12.1 µM (active)
CCCCCCCCCCCCCCCC[N+](C)(C)CCN(Cc1ccc(OC)cc1)c1ncccn1 |  | 19 µM (active) | 23.9 µM (active) | 21.3 µM (active) | 29.8 µM (active) | 33.5 µM (active) | 21.3 µM (active) | 5.35 µM (active) | 29.8 µM (active) |  |  |  |  |  |  |  |  | 
CCCCCCCCCCCCCCCCCC[N+](C)(C)C | 24.6 µM (active) |  | 55.1 µM (active) | 49.1 µM (active) | 54.6 µM (active) | 6.13 µM (active) | 49.1 µM (active) | 24.6 µM (active) |  | 54.6 µM (active) |  |  |  |  |  |  |  | 
